Test results: PubChem BioAssay AID1159580 (chemical genetic matrix, 2015)
“And” between values parts separate entries of the source, which are not always exact repeats. Equal values may be shown once. Hit rate of the full screen: of about 5,500 compounds, about 2,000 (36%) were called active. Not shown: some 18% with an inconclusive outcome. Cut-off read from the data, not from the text of the source: active = normalized growth mostly below about 0.91 (no sharp cut-off); inconclusive = no clear call, values can overlap the other calls; inactive = mostly above about 0.92. The list shows a part of the results.

Test: chemical genetic growth profiling, strain panel (AID 1159580);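 note: tested at 20 µM; growth read once vehicle control cultures reached saturation at 30 °C; 1 = growth at the plate median or of vehicle wells; lower values mean less growth of the strain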
Conditions: S. cerevisiae deletion strains, growth OD

Measured: normalized growth

C=C1C(C2(C)C=CC(=O)C(C)(C)C2CC(=O)OC)CC[C@@]2(C)[C@H](c3ccoc3)OC(=O)C3OC132 (stereo not given in full)
inactive: locus YAL021C, strain ccr4, active compounds read low 1.02 | locus YAL026C, strain drs2, active compounds read low 0.97 | locus YAL030W, strain snc1, active compounds read low 0.996 | locus YBL061C, strain skt5, active compounds read low 0.988 | locus YBR009C, strain hhf1, active compounds read low 1 | locus YBR021W, strain FUR4, active compounds read low 1.03 | locus YBR023C, strain chs3, active compounds read low 1 | locus YBR171W, strain sec66, active compounds read low 0.954 | locus YBR229C, strain ROT2, active compounds read low 0.957 | locus YBR231C, strain swc5, active compounds read low 0.976 | locus YBR279W, strain paf1, active compounds read low 0.999 | locus YCL011C, strain gbp2, active compounds read low 1 | locus YCL016C, strain dcc1, active compounds read low 1.03 | locus YCL029C, strain bik1, active compounds read low 0.977 | locus YCL061C, strain MRC1, active compounds read low 0.997 | locus YCL069W, strain vba3, active compounds read low 0.986 | locus YCR088W, strain abp1, active compounds read low 0.991 | locus YDL005C, strain med2, active compounds read low 0.997 | locus YDL035C, strain GPR1, active compounds read low 0.978 | locus YDL040C, strain nat1, active compounds read low 0.992 | locus YDL074C, strain BRE1, active compounds read low 0.969 | locus YDL101C, strain DUN1, active compounds read low 0.987 | locus YDL185W, strain tfp1, active compounds read low 0.956 | locus YDL192W, strain arf1, active compounds read low 0.985 | locus YDR001C, strain nth1, active compounds read low 0.992 | locus YDR069C, strain doa4, active compounds read low 0.966 | locus YDR101C, strain arx1, active compounds read low 0.97 | locus YDR137W, strain rgp1, active compounds read low 0.976 | locus YDR159W, strain sac3, active compounds read low 0.962 | locus YDR162C, strain NBP2, active compounds read low 0.982 | locus YDR195W, strain ref2 0.976 | locus YDR297W, strain sur2, active compounds read low 0.996 | locus YDR318W, strain mcm21, active compounds read low 0.99 | locus YDR334W, strain swr1, active compounds read low 0.966 | locus YDR335W, strain msn5, active compounds read low 1 | locus YDR388W, active compounds read low 0.977 | locus YDR392W, strain spt3, active compounds read low 0.942 | locus YDR502C, strain sam2, active compounds read low 0.979 | locus YEL003W, strain gim4, active compounds read low 0.983 | locus YEL037C, strain rad23, active compounds read low 0.989 | locus YEL061C, strain CIN8 (second series), active compounds read low 0.982 | locus YEL061C, strain CIN8, active compounds read low 0.995 | locus YER015W, strain faa2, active compounds read low 0.996 | locus YER016W, strain bim1, active compounds read low 0.989 | locus YER110C, active compounds read low 0.981 | locus YER111C, strain swi4, active compounds read low 0.972 | locus YER155C, strain BEM2 (second series), active compounds read low 1.01 | locus YER155C, strain BEM2, active compounds read low 0.995 | locus YER167W, strain BCK2, active compounds read low 0.985 | locus YFR010W, strain ubp6, active compounds read low 0.971 | locus YGL078C, strain dbp3, active compounds read low 0.978 | locus YGL086W, strain mad1, active compounds read low 1.01 | locus YGL167C, strain pmr1, active compounds read low 0.989 | locus YGL173C, strain kem1, active compounds read low 0.968 | locus YGL227W, strain vid30, active compounds read low 0.999 | locus YGL240W, strain doc1, active compounds read low 0.999 | locus YGL248W, strain PDE1, active compounds read low 0.995 | locus YGR135W, strain pre9, active compounds read low 1.02 | locus YGR229C, strain SMI1, active compounds read low 0.998 | locus YGR252W, strain gcn5, active compounds read low 0.984 | locus YHR013C, strain ard1, active compounds read low 0.993 | locus YHR027C, strain rpn1, active compounds read low 0.972 | locus YHR030C, strain SLT2, active compounds read low 0.991 and 0.976 | locus YHR079C, strain IRE1 (second series), active compounds read low 0.975 | locus YHR079C, strain IRE1, active compounds read low 0.978 | locus YHR094C, strain hxt1, active compounds read low 0.976 | locus YHR129C, strain ARP1, active compounds read low 0.992 | locus YHR142W, strain chs7, active compounds read low 1.02 | locus YHR200W, strain rpn10, active compounds read low 0.968 | locus YIL066C, strain RNR3, active compounds read low 0.974 | locus YIL073C, strain SPO22, active compounds read low 0.994 | locus YIL125W, strain kgd1, active compounds read low 0.978 | locus YIR030C, strain dcg1, active compounds read low 0.977 | locus YJL092W, strain hpr5, active compounds read low 0.973 | locus YJL095W, strain BCK1 (second series), active compounds read low 0.979 | locus YJL095W, strain BCK1, active compounds read low 1 and 0.987 | locus YJL115W, strain asf1, active compounds read low 0.98 | locus YJL129C, strain trk1, active compounds read low 0.961 | locus YJL134W, strain LCB3, active compounds read low 0.983 | locus YJL154C, strain vps35, active compounds read low 1.01 | locus YJL164C, strain tpk1, active compounds read low 1.03 | locus YJL166W, strain qcr8, active compounds read low 1 | locus YJL168C, strain set2, active compounds read low 0.994 | locus YJL187C, strain SWE1 (second series), active compounds read low 0.989 | locus YJR066W, strain TOR1, active compounds read low 0.932 | locus YJR075W, strain HOC1, active compounds read low 0.98 | locus YKL009W, strain mrt4, active compounds read low 0.986 | locus YKL068W, active compounds read low 0.989 | locus YKL085W, strain MDH1 (second series), active compounds read low 1 | locus YKL085W, strain MDH1, active compounds read low 1 | locus YKL160W, strain elf1, active compounds read low 1.05 | locus YKR001C, strain vps1, active compounds read low 0.992 | locus YKR026C, strain gcn3, active compounds read low 0.981 | locus YKR091W, strain srl3, active compounds read low 0.996 | locus YLL001W, strain dnm1, active compounds read low 0.967 | locus YLL026W, active compounds read low 0.984 | locus YLL041C, strain sdh2, active compounds read low 0.975 | locus YLR027C, strain aat2, active compounds read low 0.978 | locus YLR039C, strain RIC1, active compounds read low 0.92 | locus YLR058C, strain SHM2, active compounds read low 0.979 | locus YLR102C, strain apc9, active compounds read low 0.983 | locus YLR113W, strain HOG1, active compounds read low 0.991 | locus YLR221C, strain rsa3, active compounds read low 0.978 | locus YLR258W, strain gsy2, active compounds read low 1.02 | locus YLR262C, strain YPT6 (second series), active compounds read low 0.983 | locus YLR262C, strain YPT6, active compounds read low 0.933 | locus YLR268W, strain sec22, active compounds read low 0.959 | locus YLR320W, strain mms22, active compounds read low 1 | locus YLR342W, strain FKS1, active compounds read low 0.993 | locus YLR357W, strain rsc2, active compounds read low 0.978 | locus YLR370C, strain arc18, active compounds read low 0.963 | locus YLR371W, strain rom2, active compounds read low 0.972 | locus YLR384C, strain iki3, active compounds read low 1 | locus YLR418C, strain cdc73, active compounds read low 0.994 | locus YML016C, strain PPZ1, active compounds read low 0.978 | locus YML032C, strain rad52, active compounds read low 0.965 | locus YML120C, strain ndi1, active compounds read low 1.02 | locus YML124C, strain tub3, active compounds read low 0.988 | locus YMR058W, strain fet3, active compounds read low 0.994 | locus YMR078C, strain ctf18, active compounds read low 0.961 | locus YMR125W, strain sto1, active compounds read low 0.992 | locus YMR129W, active compounds read low 0.99 | locus YMR205C, strain PFK2, active compounds read low 1 | locus YMR223W, strain ubp8, active compounds read low 0.993 | locus YMR231W, strain pep5, active compounds read low 0.973 | locus YMR263W, strain SAP30, active compounds read low 0.972 | locus YMR307W, strain GAS1, active compounds read low 1.16 | locus YNL067W, strain RPL9B, active compounds read low 0.992 | locus YNL071W, strain lat1, active compounds read low 0.999 | locus YNL153C, strain GIM3, active compounds read low 0.982 | locus YNL183C, strain NPR1, active compounds read low 0.968 | locus YNL209W, strain ssb2, active compounds read low 1 | locus YNL233W, strain BNI4, active compounds read low 1.02 | locus YNL248C, strain rpa49, active compounds read low 0.938 | locus YNL250W, strain rad50, active compounds read low 0.972 | locus YNL271C, strain bni1, active compounds read low 0.976 | locus YNL298W, strain CLA4, active compounds read low 0.976 | locus YNL307C, strain MCK1, active compounds read low 0.982 | locus YNL322C, strain KRE1 (second series), active compounds read low 0.992 | locus YNR049C, strain mso1, active compounds read low 0.988 | locus YNR052C, strain pop2, active compounds read low 0.984 | locus YOL012C, strain htz1 1.19 | locus YOL147C, strain pex11, active compounds read low 0.979 | locus YOR001W, strain rrp6, active compounds read low 0.936 | locus YOR061W, strain CKA2, active compounds read low 0.956 | locus YOR069W, strain VPS5, active compounds read low 0.994 | locus YOR070C, strain gyp1, active compounds read low 0.993 | locus YOR080W, strain dia2, active compounds read low 0.976 | locus YOR083W, strain WHI5, active compounds read low 1.06 | locus YOR106W, strain vam3, active compounds read low 1.06 | locus YOR136W, strain idh2, active compounds read low 0.976 | locus YOR144C, strain elg1, active compounds read low 0.98 | locus YOR184W, strain ser1, active compounds read low 0.953 | locus YOR231W, strain MKK1, active compounds read low 0.996 | locus YOR265W, strain rbl2, active compounds read low 0.991 | locus YOR270C, strain vph1, active compounds read low 0.87 | locus YOR290C, strain snf2, active compounds read low 1.05 | locus YOR316C, strain cot1, active compounds read low 0.981 | locus YPL051W, strain arl3, active compounds read low 0.959 | locus YPL078C, strain atp4, active compounds read low 1.05 | locus YPL106C, strain sse1, active compounds read low 1.04 | locus YPL240C, strain hsp82, active compounds read low 0.976 | locus YPL241C, strain CIN2, active compounds read low 0.986 | locus YPL256C, strain CLN2, active compounds read low 0.995 | locus YPR119W, strain clb2, active compounds read low 0.98 | locus YPR141C, strain kar3, active compounds read low 0.985 | locus YPR163C, strain tif3, active compounds read low 0.983 | locus YPR167C, strain met16, active compounds read low 0.983 | strain wtn01, active compounds read low 0.956
active: locus YGL253W, strain hxk2, active compounds read low 0.91
